According to PubChem BioAssay (NCI):
About 83,000 compounds went through this panel and 20% of them were active in at least one assay; those are over-represented in the sample as a whole.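 Each cell line was grown in a 96-well plate and treated with one concentration of compound for 48 hours. Values below 10 were considered active.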 Unmarked numbers belong to inactive results. Active and inactive are the calls of the source.

The molecules below were run on MDA-MB-468 breast (assay: NCI-60 one-dose screen, 48 h (100 = growth as untreated, 0 = no growth, -100 = all killed)). Details: 10 µM unless noted.

Row | SMILES | growth
1 | C=C(C)[C@@H]1CC[C@]2(C(=O)NCCCN)CC[C@]3(C)[C@H](CC[C@@H]4[C@@]5(C)CC[C@H](O)C(C)(C)[C@@H]5CC[C@]43C)[C@@H]12 | -19.9% [100 µM] (active)
2 | Oc1ccccc1C=Nc1ccccc1N=Cc1ccccc1O.[Cu+2] | 47.5%
3 | Cc1cc2c(C(C)C)c(O)c(O)c(C=NCCCCC(=O)O)c2c(O)c1-c1c(C)cc2c(C(C)C)c(O)c(O)c(C=NCCCCC(=O)O)c2c1O | 35.4%
4 | CCOC(=O)c1ccc2[nH]c(O)c(C(=Nc3ccc(N(C)C(=O)CN4CCN(C)CC4)cc3)c3ccccc3)c2c1 | -84.4% (active)
5 | COc1ccc(OC)c(C2C(C#N)=C(N)Oc3cc(O)ccc32)c1 (stereo not given) | 81.1%
6 | OCCN1CCCN(CCCN2c3ccccc3Sc3ccc(C(F)(F)F)cc32)CC1 | 39.6%
7 | CCCCn1c(=O)c(-c2cc(-c3ccc(Cl)cc3)nc(-c3ccc(Cl)cc3)c2)cc2cc(Cl)ccc21 | 108%
8 | Cc1cccc(-n2c(C)nc3ccc(NC(=O)NCCCl)cc3c2=O)c1 | 92.7%
9 | O=C(CCCCCCCCC(=O)N/N=C\c1cc(Cl)ccc1O)N/N=C\c1cc(Cl)ccc1O | -16% (active)
10 | COc1cc(C2C(C#N)=C(c3c[nH]c4ccccc34)Nc3nc(N)[nH]c(=O)c32)cc(OC)c1OC (stereo not given) | 13.2%
11 | O=C(NNC(=O)c1cccc(Cl)c1)c1ccccc1 | 94.4%
12 | O=C(Nc1ccccc1S)c1ccccc1 | 115%
13 | Nc1ccc(C2=NN(C(=O)c3cc(-c4ccc(Cl)cc4)nc4ccccc34)C(c3ccc(Cl)cc3)C2)cc1 (stereo not given) | 7.85% (active)
14 | O=C(CSc1nc2ccccc2c(=O)n1-c1ccc(Cl)cc1)N/N=C/c1ccc(Oc2ccc(Cl)cc2)cc1 | -18.6% (active)
15 | CCOC(=O)C(CCN(C)C)c1ccccc1 (stereo not given) | 101%
16 | Cc1cc(NCCCCNc2ccnc3cc(Cl)ccc23)nc(Nc2ccc(C(=O)N3CCCCC3)cc2)n1 | -42.3% (active)
17 | O=C(Nc1ccc(F)cc1)Nc1ccc(Br)c(C(F)(F)F)c1 | -5.88% (active)
18 | O=C(Nc1ccc(NS(=O)(=O)c2ccc(F)cc2)cc1)C12CC3CC(CC(C3)C1)C2 | 96.5%
19 | COC(=O)c1ccccc1N(C)C | 107%
20 | CC(=O)CC(c1ccccc1)c1c(C)[nH]c2ccccc12 (stereo not given) | 106%

Row | SMILES | growth
21 | O=C(NNc1nc2cc(F)cc(F)c2n2cccc12)c1cnccn1 | -10.9% (active)
22 | CNc1sc(S(=O)(=O)NC)nc1S(=O)(=O)c1ccc(C)cc1 | 86.3%
23 | COc1ccc(Cl)c(Nc2nc3ccccc3nc2NS(=O)(=O)c2cccc(NC(=O)C(C)(C)N)c2)c1 | 21.5%
24 | Cc1ccc2c(c1)sc(-c1ccc(N(C)C)cc1)[n+]2C | -11.3% (active)
25 | O=c1c2ccccc2sc2c(N3CCCC3)nc3ccccc3c12 | 98.6%
26 | COc1c(O)c(O)cc2c3c(oc12)CC(c1ccc2c(c1)OCO2)CC3=O (stereo not given) | 79.9%
27 | Cc1cc(C2=NNC(=O)Cc3cc4c(cc32)OCCO4)cc(C)c1N | 9.52% (active)
28 | COc1cc(/C=C/C(=O)c2ccc(C(F)(F)F)cc2)ccc1Oc1nc(NCCO)nc(N2CCOCC2)n1 | 85.6%
29 | CCN(CC)CCOc1ccc(Nc2ncc3cc(-c4ccc(O)cc4)c(=O)n(C)c3n2)cc1 | 44.8%
30 | C=C(C)[C@@H]1CC[C@]2(C(=O)OCCOCCOCC[P+](c3ccccc3)(c3ccccc3)c3ccccc3)CC[C@]3(C)[C@H](CC[C@@H]4[C@@]5(C)CC[C@H](OC(=O)C(Cl)Cl)C(C)(C)[C@@H]5CC[C@]43C)[C@@H]12 | -53.7% (active)
31 | CCN1C(=O)N(CC)C2C1N=C(SCc1ccc(Cl)cc1)N2/N=C/C=C/c1ccccc1OC (stereo not given) | 40.5%
32 | O=C(NCCCCCCNC(=O)OCc1ccc2c(Cl)cc(Cl)c(O)c2n1)OCc1ccc2c(Cl)cc(Cl)c(O)c2n1 | -62.7% (active)
33 | CCN(CC)C(CC(=O)c1ccccc1)C(=O)c1ccccc1 (stereo not given) | 56.1%
34 | COc1ccc(/C=C2\N=C3Sc4cc(Cl)ccc4C(=O)N3C2=O)cc1 | 113%
35 | COc1cc(OC)c(/C=C/C(=O)c2c(OC)cccc2OC)c(OC)c1 | -15.6% (active)
36 | C#CCNC(=O)[C@]1(C)CC[C@]2(C)CC[C@@H]3C(=CC[C@H]4[C@@]3(C)CC[C@H]3C(C)(C)C(=O)CC[C@]43C)[C@@H]2C1 | 104%
37 | NNC(=S)N1N=C(c2cc3ccccc3o2)CC1c1c[nH]c2ccccc12 (stereo not given) | 15.3%
38 | CN1C(=O)C(C2=NN(C=O)C(c3ccc(F)cc3)C2)C(=O)N(C)C1=O (stereo not given) | 89.4%
39 | COc1cc2oc(-c3cccc(NC(=O)c4cccc(Br)c4)c3)cc(=O)c2c(OC)c1OC | 66.8%
40 | CN(C)c1ccc(C(=S)c2ccc(N(C)C)cc2)cc1 | -12.3% (active)
